Assay results: ChEMBL document CHEMBL2218924, “A broad activity screen in support of a chemogenomic map for kinase signalling research and drug discovery” (Biochem J, 2013)

These compounds were tested against Serine/threonine-protein kinase pim-2 (Homo sapiens) (UniProt Q9P1W9). Conditions: at 1 µM.
Serine/threonine-protein kinase pim-2 (Homo sapiens), sequence (Q9P1W9 whole entry, looked up): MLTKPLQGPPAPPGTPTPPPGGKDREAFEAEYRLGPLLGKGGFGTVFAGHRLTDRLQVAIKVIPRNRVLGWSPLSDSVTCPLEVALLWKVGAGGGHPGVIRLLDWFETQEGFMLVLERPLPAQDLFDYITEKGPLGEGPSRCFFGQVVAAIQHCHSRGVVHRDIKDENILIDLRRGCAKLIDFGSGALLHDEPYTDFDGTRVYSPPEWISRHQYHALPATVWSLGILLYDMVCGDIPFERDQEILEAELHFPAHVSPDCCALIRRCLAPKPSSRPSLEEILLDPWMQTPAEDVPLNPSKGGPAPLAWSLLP

| SMILES | residual activity [%] |
| --- | --- |
| COc1ccc(CNc2nc(N(CCO)CCO)nc3c2ncn3C(C)C)cc1 | 134 |
| O=C1NC(=O)c2c1c1c3ccccc3[nH]c1c1[nH]c3cc(Br)ccc3c21 | 27 |
| O=C1Nc2ccccc2/C1=C1/Nc2ccccc2/C1=N\OCCC(O)CO (stereo not given) | 98 |
| COc1cccc(-c2cc(=O)c3ccccc3o2)c1N | 126 |
| CO[C@H]1C[C@@H]2CC[C@@H](C)[C@@](O)(O2)C(=O)C(=O)N2CCCC[C@H]2C(=O)O[C@H]([C@H](C)C[C@@H]2CC[C@@H](O)[C@H](OC)C2)CC(=O)[C@H](C)/C=C(\C)[C@@H](O)[C@@H](OC)C(=O)[C@H](C)C[C@H](C)/C=C/C=C/C=C/1C | 110 |
| CC(=O)O/N=C1\C(=C2\C(=O)Nc3cc(Br)ccc32)Nc2ccccc21 | 134 |
| O=[N+]([O-])c1ccc(-c2nc(-c3ccc(F)cc3)c(-c3ccncc3)[nH]2)cc1 | 127 |
| COc1cc2ncnc(Nc3ccc(O)c(Br)c3)c2cc1OC | 78 |
| N#Cc1cnc2cnc(NCc3cccnc3)cc2c1Nc1ccc(F)c(Cl)c1 | 84 |
| Cc1ccc(NC2=CC(=O)c3sc(C)nc3C2=O)cc1 | 99 |
| CC[n+]1c(/C=C/N(C)c2ccccc2)n(-c2ccccc2)c2ccc(-c3nc4ccccc4s3)cc21 | 101 |
| O=c1c2ccccc2[nH]c(=S)n1CCN1CCC(=C(c2ccc(F)cc2)c2ccc(F)cc2)CC1 | 75 |
| COc1ccc(OC)c2c(=S)c3ccccc3[nH]c12 | 117 |
| Cn1cnc2cc3c(Nc4cccc(Br)c4)ncnc3cc21 | 84 |
| NC(=O)c1ccc2[nH]c(-c3ccc(Oc4ccc(Cl)cc4)cc3)nc2c1 | 108 |
| Oc1n[nH]c2nnc(-c3c(-c4ccccc4)nn4ccccc34)cc12 | 123 |
| COc1ccc(C(=O)Nc2sc3c(c2C(N)=O)CCCC3)cc1OC | 87 |
| COc1cc2ncnc(Nc3ccc(Oc4ccccc4)cc3)c2cc1OC | 135 |

| SMILES | residual activity [%] |
| --- | --- |
| Nc1cccc(-c2cc3c(Oc4cccc(O)c4)ncnc3[nH]2)c1 | 118 |
| O=Nc1c(-c2c(O)[nH]c3ccccc23)[nH]c2ccccc12 | 68 |
| Cc1nc(-c2ccccc2)c(-c2ccncc2)o1 | 121 |
| CNc1cc2c(Nc3cccc(Br)c3)ncnc2cn1 | 86 |
| O=C1Nc2cc(Br)ccc2/C1=C1/Nc2ccccc2/C1=N\O | 106 |
| Cc1ccc(S(=O)(=O)/C=C/C#N)cc1 | 111 |
| CC(C)n1cnc2c(NCc3ccccc3)nc(NCCCO)nc21 | 134 |
| CCC(=O)Nc1ccc2ncnc(Nc3cccc(Br)c3)c2c1 | 104 |
| C[C@@H](N)[C@H]1CC[C@H](C(=O)Nc2ccncc2)CC1 | 118 |
| O=C1NC(=O)c2cc(Nc3ccc(F)cc3)c(Nc3ccc(F)cc3)cc21 | 91 |
| CO[C@H]1[C@@H](OC)C[C@H](C)[C@@H](OC)C2=CC(=O)C=C(NC(=O)/C(C)=C/C=C/[C@H](OC)[C@@H](OC(N)=O)/C(C)=C/[C@@H]1C)C2=O | 99 |
| Oc1ccc(Nc2nc(-c3ccc(Cl)cc3)cs2)cc1 | 126 |
| O=c1cc(-c2cccc3c2Sc2ccccc2S3)oc(N2CCOCC2)c1 | 68 |
| O=C1NC(=O)/C(=C/c2ccc3c(c2)OC(F)(F)O3)S1 | 58 |
| Ic1cccc(CSc2nnc(-c3ccncc3)o2)c1 | 93 |
| Cn1nc2c3c(cccc31)C(=O)c1ccccc1-2 | 91 |
| CC(C)n1cnc2/c(=N/c3cccc(Cl)c3)nc(NCCO)[nH]c21 | 137 |

Each compound was assayed against Serine/threonine-protein kinase pim-2 (Homo sapiens) (UniProt Q9P1W9). Conditions: at 10 µM.

| SMILES | residual activity [%] |
| --- | --- |
| COc1ccc(CNc2nc(N(CCO)CCO)nc3c2ncn3C(C)C)cc1 | 130 |
| O=C1NC(=O)c2c1c1c3ccccc3[nH]c1c1[nH]c3cc(Br)ccc3c21 | 6 |
| O=C1Nc2ccccc2/C1=C1/Nc2ccccc2/C1=N\OCCC(O)CO (stereo not given) | 44 |
| COc1cccc(-c2cc(=O)c3ccccc3o2)c1N | 102 |
| CO[C@H]1C[C@@H]2CC[C@@H](C)[C@@](O)(O2)C(=O)C(=O)N2CCCC[C@H]2C(=O)O[C@H]([C@H](C)C[C@@H]2CC[C@@H](O)[C@H](OC)C2)CC(=O)[C@H](C)/C=C(\C)[C@@H](O)[C@@H](OC)C(=O)[C@H](C)C[C@H](C)/C=C/C=C/C=C/1C | 142 |
| CC(=O)O/N=C1\C(=C2\C(=O)Nc3cc(Br)ccc32)Nc2ccccc21 | 67 |
| O=[N+]([O-])c1ccc(-c2nc(-c3ccc(F)cc3)c(-c3ccncc3)[nH]2)cc1 | 139 |
| COc1cc2ncnc(Nc3ccc(O)c(Br)c3)c2cc1OC | 66 |
| N#Cc1cnc2cnc(NCc3cccnc3)cc2c1Nc1ccc(F)c(Cl)c1 | 63 |
| Cc1ccc(NC2=CC(=O)c3sc(C)nc3C2=O)cc1 | 111 |
| CC[n+]1c(/C=C/N(C)c2ccccc2)n(-c2ccccc2)c2ccc(-c3nc4ccccc4s3)cc21 | 136 |
| O=c1c2ccccc2[nH]c(=S)n1CCN1CCC(=C(c2ccc(F)cc2)c2ccc(F)cc2)CC1 | 133 |
| COc1ccc(OC)c2c(=S)c3ccccc3[nH]c12 | 77 |
| Cn1cnc2cc3c(Nc4cccc(Br)c4)ncnc3cc21 | 97 |
| NC(=O)c1ccc2[nH]c(-c3ccc(Oc4ccc(Cl)cc4)cc3)nc2c1 | 119 |
| Oc1n[nH]c2nnc(-c3c(-c4ccccc4)nn4ccccc34)cc12 | 84 |
| COc1ccc(C(=O)Nc2sc3c(c2C(N)=O)CCCC3)cc1OC | 114 |
| COc1cc2ncnc(Nc3ccc(Oc4ccccc4)cc3)c2cc1OC | 142 |

| SMILES | residual activity [%] |
| --- | --- |
| Nc1cccc(-c2cc3c(Oc4cccc(O)c4)ncnc3[nH]2)c1 | 84 |
| O=Nc1c(-c2c(O)[nH]c3ccccc23)[nH]c2ccccc12 | 38 |
| Cc1nc(-c2ccccc2)c(-c2ccncc2)o1 | 117 |
| CNc1cc2c(Nc3cccc(Br)c3)ncnc2cn1 | 88 |
| O=C1Nc2cc(Br)ccc2/C1=C1/Nc2ccccc2/C1=N\O | 85 |
| Cc1ccc(S(=O)(=O)/C=C/C#N)cc1 | 103 |
| CC(C)n1cnc2c(NCc3ccccc3)nc(NCCCO)nc21 | 87 |
| CCC(=O)Nc1ccc2ncnc(Nc3cccc(Br)c3)c2c1 | 94 |
| C[C@@H](N)[C@H]1CC[C@H](C(=O)Nc2ccncc2)CC1 | 121 |
| O=C1NC(=O)c2cc(Nc3ccc(F)cc3)c(Nc3ccc(F)cc3)cc21 | 31 |
| CO[C@H]1[C@@H](OC)C[C@H](C)[C@@H](OC)C2=CC(=O)C=C(NC(=O)/C(C)=C/C=C/[C@H](OC)[C@@H](OC(N)=O)/C(C)=C/[C@@H]1C)C2=O | 129 |
| Oc1ccc(Nc2nc(-c3ccc(Cl)cc3)cs2)cc1 | 82 |
| O=c1cc(-c2cccc3c2Sc2ccccc2S3)oc(N2CCOCC2)c1 | 29 |
| O=C1NC(=O)/C(=C/c2ccc3c(c2)OC(F)(F)O3)S1 | 10 |
| Ic1cccc(CSc2nnc(-c3ccncc3)o2)c1 | 86 |
| Cn1nc2c3c(cccc31)C(=O)c1ccccc1-2 | 44 |
| CC(C)n1cnc2/c(=N/c3cccc(Cl)c3)nc(NCCO)[nH]c21 | 93 |
